“And” between values parts separate entries of the source, which are not always exact repeats. Identical values can stand only once. Results filed as inconclusive are left out. The source made the active and inactive calls. The call rests on the fitted dose curve.

Here are results for 19 compounds from PubChem BioAssay (NCATS).
Potency means the concentration at half of the fitted maximal effect.

The first assay is described as follows: Primary qHTS to identify inhibitors of SARS-CoV-2 cell entry (AID 1645846). Further: nearly all actives have a fitted effect of over 45% in size. As to conditions: SARS-CoV-2 pseudovirus cell entry assay, luminescence; activity change, negative = inhibition: at 57.1 µM (top of the series) unless noted; series mostly up to 57.1 µM. In outline: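 Using luciferase-reporting pseudoviruses carrying Wuhan-Hu-1 spike, the screen tracks entry into stably ACE2-expressing cells over 48 hr. Activity is expressed relative to spike particles versus particles lacking any fusion protein.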
On the technique in general: qHTS replaces the single test concentration by a dilution series.
On to `COc1cccc2c1C(=O)c1c(O)c3c(c(O)c1C2=O)C[C@@](O)(C(=O)CO)C[C@@H]3O[C@H]1C[C@H](N)[C@@H](O)[C@H](C)O1`, for which the activity change, negative = inhibition was -93.2% and -92.9%.
In the case of `Cc1cc(NS(=O)(=O)c2ccc(N)cc2)nc(C)n1`, the activity change, negative = inhibition was -52.4%.
Turning to `COc1ccc2c(c1OC)C(=O)O[C@H]2[C@@H]1c2cc3c(cc2CCN1C)OCO3`, the Potency result is “inactive”.
The same measure, in the same setting: next, `O=C(Nc1ccc(Br)cc1)c1cc(Br)cc(Br)c1O`: “inactive”.
With `Cc1cc2c(cc1CC(=O)c1sccc1S(=O)(=O)Nc1onc(C)c1Cl)OCO2`, the Potency entry is “inactive” and the activity change, negative = inhibition was -56.4%.
With `C[n+]1c2cc(N)ccc2cc2ccc(N)cc21` (tested in a mixture with another compound), the Potency was 7.94 µM (active).

The nature of the next assay: VSVG counterscreen qHTS to identify inhibitors of SARS-CoV-2 cell entry (AID 1645847). Further: nearly all actives have a fitted effect of over 65% in size. On activity change, negative = inhibition: on the % scale 0 is the no-effect control and ±100 the full control effect. To be noted: VSV-G pseudotyped particle entry, luciferase; series mostly up to 57.2 µM. In outline: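 Entry of VSV-G pseudotyped particles into human ACE2-expressing HEK293 cells was measured by luciferase luminescence 48 h after infection, with compound added 1 h beforehand.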
A general note: The purpose of a counterscreen is to sort out artefacts and off-target activity.
For the compound `COc1cccc2c1C(=O)c1c(O)c3c(c(O)c1C2=O)C[C@@](O)(C(=O)CO)C[C@@H]3O[C@H]1C[C@H](N)[C@@H](O)[C@H](C)O1`, the Potency is 0.0961 µM (active).
Take `Cc1cc(NS(=O)(=O)c2ccc(N)cc2)nc(C)n1`: the Potency result was “inactive”.
For the compound `CCCCCCNC(=O)n1cc(F)c(=O)[nH]c1=O`, the Potency is 5.41 µM (active).
As for `CCOc1ccc2nc3cc(N)ccc3c(N)c2c1`, the Potency was 21.5 µM (active).
In the case of `O=C1CN(/N=C/c2ccc([N+](=O)[O-])o2)C(=O)N1`, the Potency was 1.92 µM (active).
The same measure, in the same setting: next, `Nc1nc2[nH]cc(CCc3ccc(C(=O)N[C@@H](CCC(=O)O)C(=O)O)cc3)c2c(=O)[nH]1`: 1.71 µM (active); `Cc1ccc(Nc2nccc(N(C)c3ccc4c(C)n(C)nc4c3)n2)cc1S(N)(=O)=O`: 12.1 µM (active); `CC(C)=CCC/C(C)=C/CC/C(C)=C/CCC(=O)OC/C=C(\C)CCC=C(C)C`: 1.08 µM (active).
In the case of `Nc1ccn([C@@H]2O[C@H](CO)[C@@H](O)C2O)c(=O)n1` (some centres undefined), the Potency was 4.82 µM (active).
Take `Oc1ccc(Cl)c2cccnc12`: the Potency was 3.04 µM (active).
Turning to `COC(=O)C1=C(C)NC(C)=C(C(=O)OCC(C)=O)C1c1ccccc1[N+](=O)[O-]` (centres undefined), the Potency is 8.57 µM (active).
Same read-out and setting: the result for `Cc1cc2c(cc1CC(=O)c1sccc1S(=O)(=O)Nc1onc(C)c1Cl)OCO2` reads “inactive”; that for `Cc1nc2ccc(CN(C)c3ccc(C(=O)N[C@@H](CCC(=O)O)C(=O)O)s3)cc2c(=O)[nH]1`, 0.304 µM (active); that for `CC(C)OC(=O)OCOP(=O)(CO[C@H](C)Cn1cnc2c(N)ncnc21)OCOC(=O)OC(C)C`, 0.0192 µM (active).
For `C[n+]1c2cc(N)ccc2cc2ccc(N)cc21` (tested in a mixture with another compound), the Potency is 4.29 µM (active).
The same measure, in the same setting: the result for `Cc1c(C)c2c(c(C)c1O)CCC(C)(COc1ccc(CC3SC(=O)NC3=O)cc1)O2` (centres undefined) reads 24.1 µM (active); that for `CCN(CC)C(C)CN1c2ccccc2Sc2ccccc21` (centres undefined), 0.341 µM (active).
